# Screens (PubChem BioAssay)
# HCV inhibitor = HCV inhibition. Huh7.5.1 HCVcc-Cre infection, luciferase reporter, 44 h. Potency, µM (highest dose often 41.8 µM), for the others: top-dose activity change, negative = inhibition, most hits filed as inhibitors. 3.4% of 340,000 active; active means well fitted inhibition curve with a large enough effect; inconclusive means small, poorly fitted or top-dose-only effect, or another doubt; inactive means no such curve, though single readings can be large or run the other way; further: potency means the concentration at half of the fitted maximal effect
#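 Cells seeded at 1,000/well and cultured 4 h, then compounds added followed by HCVcc-Cre virus (~0.5 moi). After 44 h further culture, luciferase substrate was added, plates held 15 min at room temperature, and luminescence read for 15 sec.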
# Marburg entry inh = Marburg virus entry inhibition. Marburg virus pseudotyped entry inhibition, cell reporter. Potency, µM (doses to about 37.8 µM), for the others: top-dose activity change, negative = inhibition, most hits filed as inhibitors. 1.8% of 300,000 active. AID 540276; calls by dose curve; tested in HEK293 cells; further: potency means the concentration at half of the fitted maximal effect
# HCMV inh = blocks human cytomegalovirus replication; activity change, negative = inhibition, % at 57.5 µM; AID 1259415; HFF cells, HCMV-luciferase reporter, 72 h; hits give low values; 4.5% of 410,000 active; in the data active means activity change below about -60%; inconclusive means no clear call, values can overlap the other calls; inactive means above about -39%
#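 Compounds were evaluated in HFFs infected with an HCMV luciferase reporter virus (MOI 1 PFU/cell). Luciferase in lysates collected 72 h post infection served as the replication measure.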
# LASV entry inh = inhibitors of Lassa virus binding or cell entry; Potency, µM (doses to about 37.9 µM), for the others: at the top dose activity change, negative = inhibition, usual class: inhibitors; Lassa virus pseudotype entry inhibition, cell reporter; 1.2% of 300,000 active; AID 540256; calls by dose curve; tested in HEK293 cells; further: potency means the concentration at half of the fitted maximal effect; nearly all actives have a fitted effect of over 50% in size
# Vaccinia Venus = vaccinia inhibition (Venus reporter). Potency, µM (titrated, usually from 36.5 µM), without a hit: top-dose activity change, negative = inhibition, most hits filed as inhibitors. 0.46% of 330,000 active. Vaccinia virus Venus reporter expression, fluorescence; calls by dose curve; tested in A549 cells; further: potency means the concentration at half of the fitted maximal effect; nearly all actives have a fitted effect of over 30% in size
# Vaccinia mCherry = inhibitors of vaccinia virus infection (mCherry reporter signal); Vaccinia virus mCherry reporter infection, fluorescence; Potency, µM (highest dose often 36.5 µM), inactives show at the top dose activity change, negative = inhibition, usual class: inhibitors; 0.63% of 310,000 active; AID 720579; calls by dose curve; tested in A549 cells; further: potency means the concentration at half of the fitted maximal effect; nearly all actives have a fitted effect of over 35% in size
# * hit, by the source's call; i = inactive; ? = inconclusive; nt = not tested or not shown; [ ] = remark or other dose. A selection: hits, their analogues and other compounds. The true share with any hit is near 7.8%. On the % scale 0 is the no-effect control and ±100 the full control effect.
SMILES,HCV inhibitor,Marburg entry inh,HCMV inh,LASV entry inh,Vaccinia Venus,Vaccinia mCherry
O=C(Nc1cccc(F)c1)N1C[C@H]2[C@@H](c3ccccc31)[C@H](CO)N2C(=O)c1cccnc1,nt,nt,-4,nt,nt,nt
C=CCn1c(-c2ccc(Cl)cc2)cnc1SC(C)C(=O)NC(N)=O (stereo not given),?,-8%[46.1 µM],-74*,-5%,-11%,-3%
O=[N+]([O-])c1nccn1CCCCCCCCCCCN1CCOCC1,nt,nt,-35,nt,-6%,-2%
Cc1ccc(S(=O)(=O)N2CC=C(c3c(C)n(CC(=O)N4CCCC4)c4ccccc34)CC2)cc1C,nt,?,-16,-19%[46.1 µM],-7%,-8%
CN(C(=O)c1cccc(NC(=O)c2cccs2)c1)c1ccccc1,4%,-28%,?,2%,-19%,-4%
COC(=O)C1=C(C(=O)OC)[C@]2([C@@H]3C/C=C\CN[C@@H](Cc4ccccc4)C(=O)N3Cc3ccccc3)C=C[C@H]1O2,nt,nt,nt,nt,-19%,-9%
O=C(CCCN1C(=O)/C(=C/c2cccc(Br)c2)SC1=S)Nc1ccccn1,11µM*,?,-101*,-10%,nt,nt
Cc1ccc2nc(-c3sc4nc(C)cc(C)c4c3N)[nH]c2c1,19%,?,249,13µM*,?,?
COc1ccc(C(=O)/C=C/C(=O)N(CC(=O)NC2CCCCC2)Cc2ccccc2OC)c(O)c1,?,?,-97*,?,-24%,?
COc1ccc(-c2csc(C(O)c3cccc(OC)c3)n2)cc1 (stereo not given),nt,nt,-68*,nt,-14%,7%
COC(=O)c1ccc(NC(=O)Cc2ccc(F)cc2)cc1,-21%,?,-36,-18%[46.1 µM],-7%,i
Cc1nn(Cc2ccccc2Cl)c(C)c1NC(=O)C1C2CCC(O2)C1C(=O)O (stereo not given),4%,-2%,-8,?,-14%,-12%
Cc1nc(Cl)c(C(=O)NCc2ccccc2)c(C)c1Cl,-1%,-5%,-70*,-1%,-11%,i
Cc1nnc(N2CCC(C(=O)NCCc3ccccc3)CC2)c2nn(-c3ccc(Cl)cc3)c(C)c12,nt,nt,-11,12%[46.1 µM],?,?
CC(C)OC(=O)C1CC(C)(O)C(=O)C(C(=O)OC(C)C)C1c1ccc([N+](=O)[O-])cc1 (stereo not given),1%,?,-64*,-17%[46.1 µM],2%,?
CCC(=O)c1ccc(OCC(O)Cn2c(C)nc3ccccc32)cc1 (stereo not given),?,6.3µM*,-62*,?,-30%,?
COc1ccc(CCNc2nc(-c3cccnc3)nc3ccccc23)cc1OC,10µM*,8.9µM*,4,?,?,-7%
COc1cc(/C=N/NC(=O)c2cc(-c3cccs3)nc3ccccc23)ccc1O,-11%,nt,-21,nt,nt,nt
COC1C=CC=C(C)C(=O)NC2=CC(=O)C(N)=C(CC(C)CC(OC)C(O)C(C)C=C(C)C1OC(N)=O)C2=O (stereo not given),?,0.2µM*,-98*,0.45µM*,-40%,?
CC(C)(C)c1ccc(C2NC(=O)c3n[nH]c(-c4cccs4)c32)cc1 (stereo not given),nt,?,-91*,-25%[46.1 µM],-7%[7.34 µM],-4%[7.34 µM]
COc1ccc(/C(N)=N/OC(=O)c2ccc3c(c2)OCO3)cc1OC,8.9µM*,?,169,?,-23%,-12%
CCOC(=O)c1ccc(NC(=O)Cn2nc(SC)c(S(=O)(=O)c3ccc(Cl)cc3)c2N)cc1,nt,?,-104*,?,?,?
COCC(=O)Nc1nc(-c2ccc([N+](=O)[O-])cc2)cs1,-4%,nt,-89*,nt,nt,nt
Cc1ccsc1-c1ccnc(-n2cccc2)n1,-13%,32%,62,13%,-7%,-1%
COc1cc(CN2CCOc3ccc(C(O)c4cccnc4)cc3C2)cc(OC)c1 (stereo not given),nt,nt,nt,nt,5%,-10%
SMILES,HCV inhibitor,Marburg entry inh,HCMV inh,LASV entry inh,Vaccinia Venus,Vaccinia mCherry
CNc1ccc(OC)cc1-n1cnc(-c2ccc([N+](=O)[O-])cc2)c1,-6%,?,29,-2%[46.1 µM],-5%,?
O=C(O)C[C@@H]1CCCc2ccccc2[C@H]1O,nt,38%,nt,nt,nt,nt
CC1CCN(C(=O)Cn2ncc3c4ccccc4n(Cc4ccc(Cl)cc4)c3c2=O)CC1,nt,-18%[46.1 µM],9,19%[46.1 µM],-8%,-2%
O=[N+]([O-])c1ccc(N2CCCCCC2)c2nonc12,8%,-24%[46.1 µM],-17,?,i,-15%
Cc1nc(NCc2ccco2)c2c(C)c(C)sc2n1,10µM*,?,-105*,8%,nt,nt
Cc1c(Cl)cccc1-n1c(SCC(=O)NCc2ccccc2)nc2n[nH]c(C)c2c1=N,nt,nt,-61*,-27%[46.1 µM],?,?
Cc1ccc(-n2nc3c(N4CCCC(C(=O)NCc5ccc(Cl)cc5)C4)nnc(C)c3c2C)cc1 (stereo not given),nt,nt,8,9%[46.1 µM],-17%,-8%
COc1ccc(-c2ccnc3c2c(=O)n(C)c(=O)n3C)cc1OC,nt,3%[46.1 µM],-6,13%[46.1 µM],-1%,-7%
CCC(C)C1NC(=O)C2CCCN2C(=O)C(CC(C)C)OC(=O)CCNC(=O)C(C)N(C)C(=O)C(C(C)C)N(C)C1=O (stereo not given),?,2µM*,-87*,3.2µM*,-28%,-26%
Cc1c(C(=O)NCCc2cccnc2)cnn1-c1nccc(-c2ccccc2F)n1,nt,nt,nt,nt,-28%,-20%
Cc1ncc2c(c1CNC(=O)c1cncs1)CCN(C(=O)c1ccsc1)C2,nt,nt,nt,nt,-9%,-14%
CCOC(=O)c1cccc(NC(=O)Cn2ncc3c4ccccc4n(Cc4ccccc4)c3c2=O)c1,nt,-3%[46.1 µM],-7,-6%[46.1 µM],-10%,-13%
CCN(CC)S(=O)(=O)c1ccc2c(c1)N(CC(=O)Nc1ccccc1F)C(=O)C1CCCN21 (stereo not given),nt,12%[46.1 µM],-14,3%[46.1 µM],-1%,-4%
CCN(CC)CCOC(c1ccccc1)c1ccc(C)cc1 (stereo not given),?,8.9µM*,-20,?,-13%,i
N#Cc1c(NC(=O)c2ccccc2)sc2c1CCCCC2,?,?,76,?,-23%,nt
CCCCNC(=O)CC1Nc2cc(C)c(C)cc2NC1=O (stereo not given),nt,7%[46.1 µM],-14,13%[46.1 µM],1%,1%
Cc1nn(C(=O)c2ccccc2F)c(C)c1S(=O)(=O)N1CCOCC1,nt,nt,3,0%[46.1 µM],-6%,5%
Cc1ccc2[nH]c(=O)c(CN(CC3CCCO3)C(=S)Nc3ccccc3)cc2c1 (stereo not given),?,?,-78*,?,?,-30%
Cc1ccc(S(=O)(=O)N2C[C@H]3n4c(=O)ccc(=O)n4C[C@H](OC(=O)NCc4ccccc4F)[C@@]3(O)C2)cc1,nt,nt,-102*,nt,?,?
